Data on 42 sequences can be found in PMC7819943, “Rice protein-binding microarrays: a tool to detect cis-acting elements near promoter regions in rice”.

In all, about 35,000 sequences were measured (“fluorescence intensity (a.u.)”: median about 10,000, highest 2% from about 52,000 on). What follows is part of a selection rich in the highest values, with near analogues and random picks from the rest.

The target of the assay is T1, OsWOX13 (Oryza sativa, UniProt Q5QMM3 1-267).
T1 sequence: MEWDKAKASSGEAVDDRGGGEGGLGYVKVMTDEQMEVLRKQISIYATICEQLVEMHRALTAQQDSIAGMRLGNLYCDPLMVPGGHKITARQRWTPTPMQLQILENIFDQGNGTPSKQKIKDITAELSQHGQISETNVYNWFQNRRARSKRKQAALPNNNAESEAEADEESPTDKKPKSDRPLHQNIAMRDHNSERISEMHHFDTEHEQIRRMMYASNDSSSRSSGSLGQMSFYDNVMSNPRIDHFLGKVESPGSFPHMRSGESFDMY
In words: protein-binding microarray (RPBM); PBS, 2% BSA, 51.3 ng/ul salmon testes DNA, 50 uM zinc acetate, 200 nM TF, 25 C, 1 h; high values mean tight binding. The settings on record: protein: recombinant; tags: N-terminal polyhistidine and DsRed monomer fusion (pET32a); label: CyDye5-dUTP incorporated in the synthesized complementary strand; 3' TTTTT single-stranded linker to array surface; dsDNA, one strand shown. In outline: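 An Axon 4000B scanner gave the binding signal as per-feature fluorescence intensity in arbitrary units. This followed washing of a custom Agilent array that had been incubated for 1 h at 25 °C with 200 nM protein in PBS, 2% BSA, salmon testes DNA and 50 µM zinc acetate. The proteins were transcription factors fused at the N-terminus to polyhistidine and DsRed, expressed in E. coli BL21-CodonPlus and purified on Ni–NTA.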
Consider “AAACTGATTGACGGTTTTCTTTCTAAAACTGATTTTCAGGCGGAGTCACCTAGTGCAG”, for which the binding signal was 43200 fluorescence intensity (a.u.).

As to “TCGTAAAATTAATTGTAAATTGTAATATGATAACAAGGCCCGGAGTCACCTAGTGCAG”, the binding signal was 33100 fluorescence intensity (a.u.).

For “ATTTGATTGTATATTGTACTAGTGCTACTACTACGTGGAGCGGAGTCACCTAGTGCAG”, the binding signal was 60400 fluorescence intensity (a.u.).

As for “TGGACAACAATTCTTGATTGAATTTAATTAACGGATAACGCGGAGTCACCTAGTGCAG”, the binding signal is 28000 fluorescence intensity (a.u.).

Turning to “GTTAAACTAATTTGAATTTGTTAGTACAGTTTGCATTTCACGGAGTCACCTAGTGCAG”, the binding signal is 25500 fluorescence intensity (a.u.).

Consider “ATGCGATTGACTAATTAATTGACTGGGCTTTGGCATTGGGCGGAGTCACCTAGTGCAG”, for which the binding signal is 65500 fluorescence intensity (a.u.).

Take “AAACTTTAATTTATCAACCATAAAAGAAACAATTAGAAGGCGGAGTCACCTAGTGCAG”: the binding signal was 6940 fluorescence intensity (a.u.).

Consider “CATGATTAATCAAGTTAATTATTATACACTAAATATTGGACGGAGTCACCTAGTGCAG”, for which the binding signal was 59600 fluorescence intensity (a.u.).

For the sequence “CAGATGTGACTGGTATATATTGAAAGGTGCGAGGCACTGGCGGAGTCACCTAGTGCAG”, the binding signal is 9620 fluorescence intensity (a.u.).

Take “CACTGATTTTGATAGTTGAGGGACCCGTTGTATTTGATTTCGGAGTCACCTAGTGCAG”: the binding signal is 21500 fluorescence intensity (a.u.).

In the case of “GTACAGTGTACTTGATTGAGTTGACAGTCATACTCTACTACGGAGTCACCTAGTGCAG”, the binding signal is 18500 fluorescence intensity (a.u.).

In the case of “TTGATTGACTAAACTGTCACGTCAGCGTCATATTGACGAACGGAGTCACCTAGTGCAG”, the binding signal was 54900 fluorescence intensity (a.u.).

Regarding “CATAATTGCACGATCATTGATTTTGGAACATTCTGAGGCTCGGAGTCACCTAGTGCAG”, the binding signal was 57100 fluorescence intensity (a.u.).

For “TTAATTAACGCGATTAATTAGCCGCAAATCTCAATCCAGGCGGAGTCACCTAGTGCAG”, the binding signal is 53200 fluorescence intensity (a.u.).

For the sequence “AGTTTATGATAATTTAAATTTATATAGTATGTAGAATGGTCGGAGTCACCTAGTGCAG”, the binding signal is 14400 fluorescence intensity (a.u.).

For “AATGGAGATTGGATCTGATTGGTTGTTGTTGCTTGAGGATCGGAGTCACCTAGTGCAG”, the binding signal is 62600 fluorescence intensity (a.u.).

Take “CTCTCTAGTAATTATCCATGTGCTCGTCTGGTTGGATTGGCGGAGTCACCTAGTGCAG”: the binding signal is 5240 fluorescence intensity (a.u.).

For “TTATAATTAGTATTTTCATTGTTGTTAGATGATAAAACATCGGAGTCACCTAGTGCAG”, the binding signal is 17500 fluorescence intensity (a.u.).

As for “TGCAATAAATTATAGATGACTGAACATTTACACTCTACAGCGGAGTCACCTAGTGCAG”, the binding signal was 15300 fluorescence intensity (a.u.).

Consider “ATTAGGTGTTTCCAGTTAATTAAAGTCATGTAGTACGGATCGGAGTCACCTAGTGCAG”, for which the binding signal was 3680 fluorescence intensity (a.u.).

“GACGCGTCGGTGCTGATTGACTCGACGGCCGGCAACGTGGCGGAGTCACCTAGTGCAG”: the binding signal was 22800 fluorescence intensity (a.u.).

Consider “GTATTAATCATGTTTTATCATCTAACAACAACGAAAATACCGGAGTCACCTAGTGCAG”, for which the binding signal is 7970 fluorescence intensity (a.u.).

Turning to “GCTATTAGATTGACTATATATGAATTGGAGCTAGTAGTTGCGGAGTCACCTAGTGCAG”, the binding signal was 42900 fluorescence intensity (a.u.).

As to “TTAATTTGTTGTGATTAACGTGGCATGCATGACACTAAAGCGGAGTCACCTAGTGCAG”, the binding signal was 26900 fluorescence intensity (a.u.).

For “TCTGATTGACGGTGTTTGCAAGCAGAGTTCCTCTTCTTGGCGGAGTCACCTAGTGCAG”, the binding signal is 61500 fluorescence intensity (a.u.).

Turning to “TATGTTCTTGATTTGTCCTGTTACATTGCTGACATATGTGCGGAGTCACCTAGTGCAG”, the binding signal was 8650 fluorescence intensity (a.u.).

Consider “CATTTGACTGAACAAGAACAGTAGGATCAATCTTTGTGCACGGAGTCACCTAGTGCAG”, for which the binding signal is 16900 fluorescence intensity (a.u.).

In the case of “TCCCAATTAAGTCAATCAGTAATAATAAATAATTATGAACCGGAGTCACCTAGTGCAG”, the binding signal is 32500 fluorescence intensity (a.u.).

Take “ATGAATTAGATTAGATGTATATTTGAGGGAGTTAAAGTGGCGGAGTCACCTAGTGCAG”: the binding signal is 20800 fluorescence intensity (a.u.).

“TTGTTGATAACCGATAATTTGGTAAATTATTGATTTTATTCGGAGTCACCTAGTGCAG”: the binding signal is 19900 fluorescence intensity (a.u.).

For the sequence “CATTTAATTCATTGTTATATATATATATATATAGACACACCGGAGTCACCTAGTGCAG”, the binding signal was 3920 fluorescence intensity (a.u.).

For “TTTTCTTGATTAATTAAATATAAATTTGCATTTCATTTCACGGAGTCACCTAGTGCAG”, the binding signal was 16900 fluorescence intensity (a.u.).

“ATGAAAGGAGTTGATTTGCACCGGTTTTCAAAGATGAAAACGGAGTCACCTAGTGCAG”: the binding signal was 3470 fluorescence intensity (a.u.).

With “ATTTCAGATTGGGTTATTTGAGAGCTAAATTTCTAATGTACGGAGTCACCTAGTGCAG”, the binding signal was 4680 fluorescence intensity (a.u.).

In the case of “TTTTAAATTTCATTATATAATGATTAATTTGGGAATGAGGCGGAGTCACCTAGTGCAG”, the binding signal is 30800 fluorescence intensity (a.u.).

For “GAGTTTAATTAATTAATTTCTTAAAATTGATGTCATCACACGGAGTCACCTAGTGCAG”, the binding signal is 54800 fluorescence intensity (a.u.).

As for “CCCACATGCCAGACTGATTGCCAGTCATGAGCAAGGGTCCCGGAGTCACCTAGTGCAG”, the binding signal is 23900 fluorescence intensity (a.u.).

Take “AACGTATTTGGCCCAATTAAGTATATACATATGTAATGCGCGGAGTCACCTAGTGCAG”: the binding signal was 3420 fluorescence intensity (a.u.).

In the case of “TAAGTTAAATAACTATTAATTGTGGCCTGTGCTCAGCCTTCGGAGTCACCTAGTGCAG”, the binding signal was 9070 fluorescence intensity (a.u.).

For “TTATGATTATTTTAGAATTTTCAAAATCATGGAATATAATCGGAGTCACCTAGTGCAG”, the binding signal was 7490 fluorescence intensity (a.u.).

As to “GTTTGATTGTTTTCTAGTGTACTACACTTCCCTAGAACGTCGGAGTCACCTAGTGCAG”, the binding signal is 55000 fluorescence intensity (a.u.).

As to “TTTAATTAATTTGTTAAATTTTCTGATCGGAATGAGCGGTCGGAGTCACCTAGTGCAG”, the binding signal is 63700 fluorescence intensity (a.u.).
